Most compounds without a hit are left out; they make up all but 1.3% or so of the library.
AmpC no deterg – inhibitors of E. coli AmpC beta-lactamase without detergent | P00811 | AmpC nitrocefin hydrolysis, absorbance 480 nm, 0.0001% Triton | Potency, µM (highest dose often 57.1 µM), hits mostly inhibitors | 330,000 compounds, 0.52% hits | AID 485341; further: nearly all actives have a fitted effect of over 20% in size
Target sequence (P00811 whole entry, looked up): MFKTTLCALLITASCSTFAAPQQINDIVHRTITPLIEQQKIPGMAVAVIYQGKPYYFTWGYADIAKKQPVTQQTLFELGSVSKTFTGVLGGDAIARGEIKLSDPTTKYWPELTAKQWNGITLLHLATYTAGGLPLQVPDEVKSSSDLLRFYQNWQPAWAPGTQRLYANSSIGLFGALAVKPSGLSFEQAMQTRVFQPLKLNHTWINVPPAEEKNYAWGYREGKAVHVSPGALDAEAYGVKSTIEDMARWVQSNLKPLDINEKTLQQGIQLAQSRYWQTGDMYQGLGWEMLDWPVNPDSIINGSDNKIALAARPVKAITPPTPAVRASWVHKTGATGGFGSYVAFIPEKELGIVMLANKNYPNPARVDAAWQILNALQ
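20 mM phosphate pH 7.0 + 0.01% (detergent screen) or 0.0001% Triton X-100; 5.3 nM AmpC reagent; cpd preinc 15 min RT; nitrocefin (800 uM stock) to start; A480 q20 s × 4 min; Activity was normalised to no-enzyme and no-compound control wells.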
SARS PLP yeast – inhibitors of SARS-CoV papain-like protease in yeast | S. cerevisiae expressing SARS-CoV PLpro, growth rescue | Potency, µM (titrated, usually from 32.9 µM), actives largely listed as activators | 330,000 compounds, 0.19% hits | AID 485353; calls by dose curve; further: nearly all actives have a fitted effect of over 55% in size
AmpC detergent – AmpC beta-lactamase inhibition with detergent present; 370,000 compounds, 0.041% hits; AmpC hydrolysis of nitrocefin, absorbance 480 nm, 0.01% Triton; Potency, µM (doses to about 114 µM), usual class: inhibitors; further: nearly all actives have a fitted effect of over 25% in size
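20 mM phosphate pH 7.0 + 0.01% (detergent screen) or 0.0001% Triton X-100; 5.3 nM AmpC reagent; cpd preinc 15 min RT; nitrocefin (800 uM stock) to start; A480 q20 s × 4 min; Activity was normalised to no-enzyme and no-compound control wells.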
VACV Venus inh – inhibitors of vaccinia virus (Venus reporter); Potency, µM (doses to about 36.5 µM), most hits filed as inhibitors; Vaccinia virus Venus reporter expression, fluorescence; 330,000 compounds, 0.46% hits; calls by dose curve; tested in A549 cells; further: nearly all actives have a fitted effect of over 30% in size
VACV mCherry inh – inhibitors of vaccinia virus infection (mCherry reporter signal). Potency, µM (series often up to 36.5 µM), most hits filed as inhibitors. 310,000 compounds, 0.63% hits. Vaccinia virus mCherry reporter infection, fluorescence; calls by dose curve; tested in A549 cells; further: nearly all actives have a fitted effect of over 35% in size
Hits are given with their value; . = inactive; ? = inconclusive; / = no result given; [ ] = remark or other dose. Unless noted, the call rests on the fitted dose curve; in most records, active means well fitted curve in the direction sought with a large enough effect; inconclusive means small, poorly fitted or top-dose-only effect, or another doubt; inactive means no such curve, though single readings can be large; an effect the other way counts as inactive or inconclusive.

SMILES | AmpC no deterg | SARS PLP yeast | AmpC detergent | VACV Venus inh | VACV mCherry inh
Cc1ccc(OC(=O)CN2C(=O)c3ccccc3C2=O)cc1C | . | . | . | . | .
O=Nc1c(O)[nH]c2ccc(Cl)c(Cl)c12 | / | / | / | ? | 14.1µM
CC(=O)OC1CC(OC2C(O)CC(OC3C(O)CC(OC4CCC5(C)C(CCC6C5CCC5(C)C(C7=CC(=O)OC7)C(O)CC65O)C4)OC3C)OC2C)OC(C)C1OC1OC(CO)C(O)C(O)C1O (configuration not stated) | / | / | / | 0.28µM | 0.28µM
CC(=O)c1cccc(-c2ccnc3c2CC(C(=O)Nc2cccc(OC(F)(F)F)c2)O3)c1 (configuration not stated) | / | / | / | . | .
Oc1c(CN2CCN(c3ccccc3)CC2)cc(Br)c2cccnc12 | . | ? | ? | / | /
CCc1ccc(C2CC(c3ccc(F)cc3)Nc3nc(N)nn32)cc1 (configuration not stated) | 4.5µM | . | . | . | .
COc1ccccc1CCNC(=O)/C(=C/c1cccnc1)NC(=O)c1ccccc1 | . | . | . | / | /
COc1ccccc1C(=O)N[C@@H]1c2ccccc2C2(CCN(Cc3ccc(C)o3)CC2)[C@H]1O | / | / | / | . | .
CC1=CC(O)C(O)C2(C)C1CC1OC(=O)CC3C(C)C(O)C(=O)C2C13CO (configuration not stated) | / | / | / | 6.31µM | 8.91µM
O=C(/C=C/c1ccccc1)c1ccc(NC2=NCCCS2)cc1 | 28.2µM | . | ? | . | .
CCOC(=O)C1CCCN(c2c(NCCN3CCCCC3C)c(=O)c2=O)C1 (configuration not stated) | 3.5µM | . | ? | . | .
CCc1cccc(CC)c1NC(=O)COC(=O)c1cccc(S(=O)(=O)N2CCc3ccccc3C2)c1 | 18µM | . | . | . | .
Cc1nnc(N/N=C\c2ccc(-c3ccccc3[N+](=O)[O-])o2)n1N | . | . | . | 22.4µM | ?
COc1cccc(CN(C)C(=O)c2cnn(-c3ncc4c(n3)-c3ccccc3CCC4)c2C)c1 | / | / | / | . | ?
CCc1ccccc1NC(=O)Cn1c(-c2nonc2N)nc2ccccc21 | / | / | . | . | .
COCCNC(=S)Nc1ccc2nc(N3CCCC3)cc(C)c2c1 | 10µM | . | . | . | .
COc1ccc(C2CC(c3ccccc3Cl)=NN2c2ccc(S(N)(=O)=O)cc2)cc1 (configuration not stated) | . | . | / | ? | 12.6µM
O=C(Nc1cccc(NC(=O)c2cccs2)c1)c1ccc2c(c1)OCO2 | 10µM | . | ? | . | ?
O=C(/C=C/c1ccc(Br)cc1)c1ccc(NC2=NCCCS2)cc1 | 14.1µM | . | . | / | /
C[C@@H]1CN([C@@H](C)CO)C(=O)c2cc(NC(=O)Nc3ccc(F)cc3)ccc2O[C@@H]1CN(C)Cc1ccc(Oc2ccccc2)cc1 | . | . | / | 10µM | ?
CCC(NC(=O)Nc1ncccc1C)(C(F)(F)F)C(F)(F)F | . | . | . | . | /
O=C(N/N=C/c1ccco1)c1cc(-c2ccccc2)nc2ccccc12 | ? | ? | . | . | ?
O=C(NCC1CCC2(CCN(Cc3ccc4ncccc4c3)CC2)O1)C1CCCO1 (configuration not stated) | / | / | / | . | .
CCCNC(=O)c1ccc2c(=O)c(O)c(-c3cccc(Br)c3)[nH]c2c1 | . | ? | . | ? | ?
C[C@@H]1CN([C@@H](C)CO)C(=O)Cc2cc(NC(=O)Nc3ccc(F)cc3)ccc2O[C@@H]1CN(C)Cc1ccc(Cl)c(Cl)c1 | . | . | / | 11µM | ?
SMILES | AmpC no deterg | SARS PLP yeast | AmpC detergent | VACV Venus inh | VACV mCherry inh
COc1ccc(NS(=O)(=O)c2cccc(-c3n[nH]c(=S)n3Cc3ccccc3)c2)cc1 | 13µM | . | ? | . | .
CN(CCc1ccccc1)C(C(=O)Nc1ccc2c(c1)OCCO2)c1ccnc2ccccc12 (configuration not stated) | / | / | / | . | .
Cc1csc2ncc(C(=O)Nc3cccc(C(F)(F)F)c3)c(=O)n12 | . | . | . | . | .
CCOc1ccc(-n2c(SCC(=O)NCc3ccco3)nnc2-c2c[nH]c3ccccc23)cc1 | 1.41µM | . | ? | ? | .
Nc1nc(F)nc2c1ncn2[C@@H]1O[C@H](CO)[C@@H](O)[C@H]1O | / | / | / | 1.1µM | 1µM
NC(Cc1ccc(C(F)(F)F)cc1)c1csc(NC(=O)NCCc2ccccc2)n1 (configuration not stated) | / | / | / | 11µM | ?
CC1(C)Cc2nc3oc4c(=O)n(CC(=O)Nc5ccccc5)cnc4c3cc2CO1 | . | . | ? | . | .
O=C(COc1ccccc1C(=O)N/N=C\c1ccc(O)c(O)c1)N/N=C/c1ccc(O)c(O)c1 | 39.8µM | . | ? | . | .
CN1CCN(C2=C(NS(=O)(=O)c3cccs3)C(=O)c3ccccc3C2=O)CC1 | . | . | . | 10µM | 18µM
c1ccc(CNCCCNCCCCNCCCNCc2ccccc2)cc1 | / | / | / | 13µM | 13µM
CSc1nnc(CNC(=O)c2c(-c3ccccc3)noc2C)n1-c1ccc(F)cc1 | / | / | / | . | .
CCN(CC)S(=O)(=O)c1cccc(-c2n[nH]c(=S)n2Cc2ccccc2)c1 | .[11.4 µM] | . | ? | / | /
CC(=O)Nc1ccc2c(c1)n(C)c(=O)n2C | . | ? | . | . | .
O=C(O)c1[nH]c2ccccc2c1C(c1ccccc1)c1c(C(=O)O)[nH]c2ccccc12 | . | . | . | / | /
COc1cc(/C=C2\SC(N)=NC2=O)ccc1OCC(=O)Nc1ccc(C)cc1 | 10µM | . | ? | . | .
CC(=O)C[C@H]1c2cc(F)cc(F)c2S(=O)(=O)N1C1CCN(Cc2ccccc2)CC1 | / | / | / | . | .
COC1=C(C)C(=O)c2c(c(COC(N)=O)c3n2C[C@@H]2[C@@H]3N2C)C1=O (some centres not stated) | / | / | / | 11µM | .
NS(=O)(=O)c1ccc(N=Nc2ccc(O)c3ncccc23)cc1 | ? | . | . | 10µM | ?
COCC(=O)Nc1cc(C(=O)N2CCc3c([nH]c4ccccc34)C2)cc2nc(-c3ccccc3)n(C)c12 | / | / | / | . | .
COc1ccccc1N1CCN(c2nc(CNC(=O)c3ccccc3F)nc3ccccc23)CC1 | / | / | / | . | .
Cc1ncc2c(c1CNS(=O)(=O)N(C)C)CCN(C(=O)/C=C/c1ccccc1)C2 | / | / | / | . | .
COC(=O)[C@@]12C[C@@H](CC(=O)NCCCN3CCCC3=O)C(=O)N(CCc3ccc(OC)c(OC)c3)C1=CCC(C)(C)C2 | / | / | / | . | .
Cc1ccc(CN(Cc2cc3cc(C)ccc3[nH]c2=O)Cc2nnnn2Cc2ccccc2)cc1 | / | / | / | . | .
COc1cc(/C=C/c2ccnc3ccccc23)cc(OC)c1OC | / | / | / | . | .
Nc1ccn(C2OC(COP(=O)(O)O)C(O)C2O)c(=O)n1 (configuration not stated) | / | / | / | ? | 31.6µM
CCCCOc1ccccc1NC(=O)Cn1c(-c2nonc2N)nc2ccccc21 | ? | . | ? | ? | 3.98µM
CC(C)(C)c1ccc(OCc2ccc(C(=O)N/N=C/c3ccc(O)c(O)c3)cc2)cc1 | 14.1µM | . | . | . | .

Screens deposited in PubChem by National Center for Advancing Translational Sciences (NCATS).
